Experimental data: PubChem BioAssay
Measured potencies and affinities stand elsewhere. Records with an inconclusive call do not appear. Activity calls are given as the source filed them. Unless noted, no rule for the calls is given here.

Key:
[1] = RMG-1 ovarian cancer cell viability loss – cherry-pick, dose response (AID 687029;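 active = signal drop whose fitted half-maximal concentration is at most twice the top valid dose, in every test run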;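 also: cells exposed to compound for 96 hours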)
[2] = IOSE-T80 viability loss, PAX8-independent line – cell-based, cherry-pick, selectivity assay for PAX8 inhibitor project, dose response (AID 687032;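 active = fitted half-maximal concentration for viability loss no higher than twice the top valid dose, in every repeat run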;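 also: cells exposed to compound for 96 h before reading; 0% = neutral control wells and -100% = 2 µM mitoxantrone kill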)
[3] = CMV-driven luciferase expression suppression in HEK293 – cell-based, luminescence, dry powder, counter-screen for Pax8 inhibitor project, dose response (AID 743020;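 active = signal-lowering compounds whose fitted half-maximal concentration is at or below twice the top tested dose in every run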;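 also: HEK293 cells stably expressing the CMV luciferase reporter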)
[4] = general cell-killing toxicity readout – plate reader, dry powder samples, cytotoxicity control for PAX8 inhibitor project, dose response (AID 743021)
[5] = IGROV1 cell killing – plate reader, dry powder samples, PAX8 inhibitor project, dose response (AID 743043);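 also: more negative means fewer viable cells or more cytotoxicity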
[6] = OVCAR-3 cell viability loss – plate reader, dry powder samples, PAX8 inhibitor project, dose response (AID 743044)
[7] = toxicity toward immortalized ovarian surface epithelium – cell-based, plate reader, dry powder samples, cytotoxicity control for PAX8 inhibitor project, dose response (AID 743045);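 also: 0% = neutral control median and -100% = positive control median; more negative values mean more cell killing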
[8] = A2780 cell killing – plate reader, dry powder samples, cytotoxicity control, dose response (AID 743046);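 also: 0% = neutral control wells and -100% = cytotoxic reference compound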
[9] = OVCAR8 cell viability loss – plate reader, dry powder samples, PAX8 project, dose response (AID 743197)
[10] = max activity: at 35 µM, hits give low values unless noted

Measured: max activity

CN1C(=O)c2cc(NC(=O)c3cccc(Cl)c3)ccc2OC[C@@H]2O[C@H](CC(=O)NC3CCCCC3)CC[C@@H]21
inactive: [1] | [2] | [3] | [4] | [5] | [6]; [10] -25.7% | [7]

O=C(C[C@@H]1C[C@@H]2c3cc(NS(=O)(=O)c4ccc(F)cc4)ccc3O[C@@H]2[C@@H](CO)O1)NCc1ccc(-c2ccccc2)cc1
inactive: [1] | [2] | [3] | [4] | [5] | [6]; [10] -23.3% [at 16 µM, hits give low values] | [7]

COc1ccccc1C#Cc1ccc([C@@H]2[C@@H](C#N)N(C(=O)C3CCCCC3)[C@H]2CO)cc1
inactive: [1] | [2] | [3] | [4] | [5] | [6]; [10] 26.7% [at 30 µM, hits give low values] | [6]; [10] | [7] | [8] | [9]

O=C(Nc1ccc(C(F)(F)F)cc1)N1C[C@@H]2N[C@H](C1)C2c1ccc(-c2cccc(F)c2)cc1 (some centres undefined)
inactive: [1] | [2] | [3] | [4] | [5] | [6]; NIH:OVCAR-3 ovarian cancer cell viability, at 8 µM, hits give low values -9.78% | [6]; NIH:OVCAR-3 ovarian cancer cell viability, at 35 µM, hits give low values -0.968% | [7] | [8] | [9]

C[C@H]1CN([C@@H](C)CO)C(=O)Cc2cc(NC(=O)Nc3ccc4c(c3)OCO4)ccc2O[C@@H]1CN(C)CC1CCCCC1
inactive: [1] | [2] | [3] | [4] | [5] | [6]; [10] -10.1% | [7]

CCCCNC(=O)C(Sc1ccccc1)c1ccccc1 (centres undefined)
inactive: [1] | [2] | [3] | [4]

C[C@H](O)C#Cc1ccc2c(c1)O[C@H](CN(C)Cc1ccc(-c3ccccc3)cc1)[C@H](C)CN([C@@H](C)CO)S2(=O)=O
inactive: [1] | [2] | [3] | [4] | [5] | [6]; [10] 54.2% [at 0.5 µM, hits give low values] | [7] | [8]

C[C@@H]1CN([C@H](C)CO)C(=O)c2cc(NC(=O)Nc3ccc(F)cc3)ccc2O[C@@H](C)CCCCO[C@H]1CN(C)S(=O)(=O)c1ccc(Cl)cc1
inactive: [1] | [2] | [3] | [4] | [5] | [6]; [10] -22.1% [at 16 µM, hits give low values] | [7]

COc1ccc(CN(C)C[C@@H]2OCCCC[C@@H](C)Oc3ccc(NC(=O)Nc4ccc(C(F)(F)F)cc4)cc3C(=O)N([C@@H](C)CO)C[C@H]2C)cc1
inactive: [1] | [2] | [3] | [4] | [5] | [6]; [10] -5.22% [at 16 µM, hits give low values] | [7] | [8]

C[C@@H]1CCCCO[C@@H](CN(C)Cc2ccc(Cl)c(Cl)c2)[C@H](C)CN([C@H](C)CO)C(=O)c2cc(NS(=O)(=O)c3ccc(F)cc3)ccc2O1
inactive: [1] | [2] | [3] | [4] | [5] | [6]; [10] -22% | [7] | [8]

C[C@@H]1CN([C@H](C)CO)C(=O)c2c(c3ccccc3n2C)-c2ccccc2CO[C@H]1CN(C)C(=O)Nc1cccc(C(F)(F)F)c1
inactive: [1] | [2] | [3] | [4] | [5] | [6]; [10] -25.5% [at 16 µM, hits give low values] | [7] | [8]

COc1ccc(S(=O)(=O)N(C)C[C@H]2OCCCC[C@@H](C)Oc3ccc(NS(=O)(=O)c4c(C)noc4C)cc3C(=O)N([C@H](C)CO)C[C@H]2C)cc1
inactive: [1] | [2] | [3] | [4] | [5] | [6]; [10] -13.5% | [7] | [8]

C[C@@H]1CN([C@@H](C)CO)C(=O)c2c(c3ccccc3n2C)-c2ccccc2CO[C@H]1CN(C)S(=O)(=O)c1ccccc1F
inactive: [1] | [2] | [3] | [4] | [5] | [6]; [10] -17.2% [at 18 µM, hits give low values] | [7] | [8]

C[C@@H]1CN([C@@H](C)CO)C(=O)Cc2cc(NC(=O)Nc3ccc(C(F)(F)F)cc3)ccc2O[C@H]1CN(C)C(=O)Nc1ccc(C(F)(F)F)cc1
inactive: [1] | [2] | [3] | [4] | [5] | [6]; [10] -32.2% | [7] | [8]

C[C@@H]1CN([C@@H](C)CO)S(=O)(=O)c2ccc(C#C[C@@H](C)O)cc2O[C@@H]1CN(C)Cc1ccc(-c2ccccc2)cc1
inactive: [1] | [2] | [3] | [4] | [5] | [6]; [10] -11.9% [at 16 µM, hits give low values] | [7] | [8]

C[C@H](CO)N1C[C@H](C)[C@H](CN(C)Cc2ccc(C(F)(F)F)cc2)OCCCC[C@H](C)Oc2ccc(NC(=O)c3ccccc3)cc2C1=O
inactive: [1] | [2] | [3] | [4] | [5] | [6]; [10] -59.7% | [7] | [8]

C[C@@H]1CCCCO[C@@H](CN(C)Cc2ccncc2)[C@H](C)CN([C@H](C)CO)C(=O)c2cc(NC(=O)Nc3ccc(C(F)(F)F)cc3)ccc2O1
inactive: [1] | [2] | [3] | [4] | [5] | [6]; [10] 17.2% [at 4.2 µM, hits give low values] | [7] | [8]

C[C@@H]1CCCCO[C@@H](CN(C)Cc2ccc(Cl)c(Cl)c2)[C@H](C)CN([C@H](C)CO)C(=O)c2cc(NC(=O)Nc3ccc(F)cc3)ccc2O1
inactive: [1] | [2] | [3] | [4] | [5] | [6]; [10] -37% | [7] | [8]

C[C@@H]1CN([C@@H](C)CO)C(=O)c2c(c3ccccc3n2C)-c2ccccc2CO[C@H]1CN(C)S(=O)(=O)c1cccc(F)c1
inactive: [1] | [2] | [3] | [4] | [5] | [6]; [10] -19.9% [at 16 µM, hits give low values] | [7] | [8]

COc1ccc(NC(=O)Nc2ccc3c(c2)C(=O)N([C@@H](C)CO)C[C@@H](C)[C@@H](CN(C)Cc2ccc(Cl)c(Cl)c2)OCCCC[C@@H](C)O3)cc1
inactive: [1] | [2] | [3] | [4] | [5] | [6]; [10] -14.2% | [7] | [8]

Cc1ccc(S(=O)(=O)N(C)C[C@@H]2OCCCC[C@H](C)Oc3ccc(NS(=O)(=O)c4ccc(F)cc4)cc3C(=O)N([C@H](C)CO)C[C@H]2C)cc1
inactive: [1] | [2] | [3] | [4] | [5] | [6]; [10] -6.55% | [7] | [8]
